# Assay results from PubChem BioAssay (NCATS).
# Values joined by “and” are separate entries in the source; they are usually repeats but may differ in a detail not shown here. Equal values may be shown once. Results filed as inconclusive are left out. A structure can be active in one record and inactive in another. Active and inactive are the calls of the source. Calls come from the whole dose curve; as a rule, active = well fitted inhibition curve with a large enough effect; inconclusive = small, poorly fitted or top-dose-only effect; inactive = flat fitted curve, though single readings scatter.
# System: SC27B
# Experiment: qHTS profiling for inhibitors of Plasmodium falciparum proliferation (AID 504749);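 for activity, negative = inhibition: 0% = DMSO vehicle and full inhibition = artemisinin control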
# Details: P. falciparum in erythrocytes, SYBR Green DNA, 72 h; series mostly up to 28.7 µM; activity, negative = inhibition: at the top concentration
# Procedure, shortened: (§1)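 SYBR Green fluorescence of parasite DNA, read after lysis and overnight dark incubation, measured growth over 72 h in erythrocyte culture at 0.3% parasitemia and 2.5% hematocrit. Data normalised to DMSO and 0.29 uM artemisinin, with plate-drift correction.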
# Note: nearly all actives have a fitted effect of over 60% in size.
# Potency is the fitted concentration of half-maximal effect.
row,SMILES,"activity, negative = inhibition"
1,CCOC(=O)CC(SP(=S)(OC)OC)C(=O)OCC (centres undefined),9.58% (inactive)
2,CC(C)c1cccc(C(C)C)c1O,0.771% (inactive)
3,C=CCN1C[C@H](C)N([C@H](c2ccc(C(=O)N(CC)CC)cc2)c2cccc(OC)c2)C[C@H]1C,-23% (inactive)

# System: W2
# Experiment: as above
# Details: P. falciparum in erythrocytes, SYBR Green DNA, 72 h; series mostly up to 28.7 µM; activity, negative = inhibition: at the top concentration
# Procedure, shortened: as §1
SMILES,"activity, negative = inhibition",Potency
CCOC(=O)CC(SP(=S)(OC)OC)C(=O)OCC (centres undefined),20.5% (inactive),
CC(C)c1cccc(C(C)C)c1O,7.46% (inactive),
C=CCN1C[C@H](C)N([C@H](c2ccc(C(=O)N(CC)CC)cc2)c2cccc(OC)c2)C[C@H]1C,,15.1 µM (active)

# System: CRL-7250
# Experiment: Cytotoxic Profiling of Annotated Libraries Using Quantitative High-Throughput Screening (AID 1296008); for max response: % is set by controls: 0 for no effect and ±100 for the full control effect
# Details: Five cell lines viability, CellTiter-Glo ATP luminescence, 48-72 h; max response: hits give low values
# Procedure, shortened: (§2)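 Cytotoxicity was measured as CellTiter-Glo ATP luminescence, read after 10 min at room temperature. Compound treatment of the cells lasted 48 or 72 hr at 37 degrees Celsius in a qHTS format.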
SMILES,max response,outcome,Potency
C[C@H]1[C@@H]2Cc3ccc(O)cc3[C@@]1(C)CCN2C,-7.45% (inactive),,
COC(=O)C(Cl)C(=O)OC,-1.36% (inactive),,
CC(=O)OCC1=C(C(=O)O)N2C(=O)[C@@H](N)[C@H]2SC1,-3.91% (inactive),inactive,
COc1cc(OC)c(OC)cc1C=O,-7.23% (inactive) and -7.54% (inactive),,
C[C@]12CC[C@@H]3c4ccc(OC(=O)N(CCCl)CCCl)cc4CC[C@H]3[C@@H]1CC[C@@H]2OP(=O)(O)O,,inactive,10.5 µM (active)
C#CC(O)(C=CCl)CC (centres undefined),-0.331% (inactive),,
O=c1c(C2CC(c3ccc(-c4ccc(Br)cc4)cc3)Cc3ccccc32)c(O)sc2ccccc12 (centres undefined),0.288% (inactive),,
CNCC(=O)c1ccc(O)c(O)c1,0.325% (inactive),,
CCOC(=O)CC(SP(=S)(OC)OC)C(=O)OCC (centres undefined),-3.52% (inactive),inactive,
COc1cccc([C@@]2(O)CCCC[C@@H]2CN(C)C)c1,,inactive,
CC(C)c1cccc(C(C)C)c1O,-8.58% (inactive) and -1.5% (inactive),,
CCC(CC)(CNC(=O)CCCO)c1cccc(OC)c1,0.244% (inactive),,
C=CCN1C[C@H](C)N([C@H](c2ccc(C(=O)N(CC)CC)cc2)c2cccc(OC)c2)C[C@H]1C,0.0318% (inactive),inactive,
O=C(O)/C=C\C(=O)O,-1.31% (inactive),,
O=[N+]([O-])O[C@H]1CO[C@H]2[C@@H]1OC[C@H]2O[N+](=O)[O-],-11.3% (inactive),,
CC[N+]1(CC)CCC(OC(=O)C(O)(c2ccccc2)c2ccccc2)C1 (centres undefined),-3.85% (inactive),,

SMILES,max response,outcome,Potency
CN1CC[C@]23c4c5ccc(O)c4O[C@H]2[C@@H](O)CC[C@H]3[C@H]1C5,,inactive,
CCC1(c2ccc(N)cc2)CCC(=O)NC1=O (centres undefined),1.43% (inactive) and -1.25% (inactive),,
CC(Cc1ccccc1)N(C)Cc1ccco1 (centres undefined),-3.65% (inactive),,
c1ccc(CN2CCNCC2)cc1,3.96% (inactive),,
CC(NC(C)(C)C)C(=O)c1cccc(Cl)c1 (centres undefined),-10.7% (inactive),inactive,
c1ccc(N2CCNCC2)cc1,4.63% (inactive),,
C[N+]1(CCF)[C@@H]2CC[C@H]1CC(OC(=O)C(O)(c1ccccc1)c1ccccc1)C2 (some centres undefined),,inactive,
CC(C)N(CCC(C(N)=O)(c1ccccc1)c1ccccn1)C(C)C (centres undefined),-4.51% (inactive),inactive,
CC1(C)C(C=C(Cl)Cl)C1C(=O)OC(C#N)c1cccc(Oc2ccccc2)c1 (centres undefined),2.32% (inactive),,
[N-]=[N+]=CC(=O)OC[C@H](N)C(=O)O,-7.47% (inactive),,
C[C@H](N)C(=O)c1ccccc1,-38.6% (inactive),,
CCC(C)C(C)(COC(N)=O)COC(N)=O (centres undefined),1.47% (inactive),,
CCN[C@@H](C)Cc1cccc(C(F)(F)F)c1,-0.0811% (inactive),,
CCCCCN(C)CCC(O)(P(=O)(O)O)P(=O)(O)O,-0.0055% (inactive),,
CC(C)(N)Cc1ccccc1Cl,,inactive,

# System: HEK293
# Experiment: as above
# Details: Five cell lines viability, CellTiter-Glo ATP luminescence, 48-72 h; max response: hits give low values
# Procedure, shortened: as §2
SMILES,max response,outcome
C[C@H]1[C@@H]2Cc3ccc(O)cc3[C@@]1(C)CCN2C,-19.5% (inactive),
CC(=O)OCC1=C(C(=O)O)N2C(=O)[C@@H](N)[C@H]2SC1,0.778% (inactive) and -3.29% (inactive),
COc1cc(OC)c(OC)cc1C=O,-6.96% (inactive),inactive
C[C@]12CC[C@@H]3c4ccc(OC(=O)N(CCCl)CCCl)cc4CC[C@H]3[C@@H]1CC[C@@H]2OP(=O)(O)O,-12.2% (inactive),
C#CC(O)(C=CCl)CC (centres undefined),-13.2% (inactive),
CNCC(=O)c1ccc(O)c(O)c1,3.33% (inactive),
CCOC(=O)CC(SP(=S)(OC)OC)C(=O)OCC (centres undefined),,inactive
COc1cccc([C@@]2(O)CCCC[C@@H]2CN(C)C)c1,-4.04% (inactive),
CC(C)c1cccc(C(C)C)c1O,-6.49% (inactive),inactive
CCC(CC)(CNC(=O)CCCO)c1cccc(OC)c1,-5.56% (inactive),
C=CCN1C[C@H](C)N([C@H](c2ccc(C(=O)N(CC)CC)cc2)c2cccc(OC)c2)C[C@H]1C,-3.98% (inactive) and -24.1% (inactive),
O=C(O)/C=C\C(=O)O,-3.36% (inactive),
O=[N+]([O-])O[C@H]1CO[C@H]2[C@@H]1OC[C@H]2O[N+](=O)[O-],1.42% (inactive),
CC[N+]1(CC)CCC(OC(=O)C(O)(c2ccccc2)c2ccccc2)C1 (centres undefined),3.52% (inactive),
CN1CC[C@]23c4c5ccc(O)c4O[C@H]2[C@@H](O)CC[C@H]3[C@H]1C5,-12.9% (inactive),
CCC1(c2ccc(N)cc2)CCC(=O)NC1=O (centres undefined),4.46% (inactive),inactive
CC(Cc1ccccc1)N(C)Cc1ccco1 (centres undefined),-5.17% (inactive),
c1ccc(CN2CCNCC2)cc1,-21.3% (inactive),
c1ccc(N2CCNCC2)cc1,-4.08% (inactive),
C[N+]1(CCF)[C@@H]2CC[C@H]1CC(OC(=O)C(O)(c1ccccc1)c1ccccc1)C2 (some centres undefined),-5.81% (inactive),
CC(C)N(CCC(C(N)=O)(c1ccccc1)c1ccccn1)C(C)C (centres undefined),-72.3% (inactive),
CC1(C)C(C=C(Cl)Cl)C1C(=O)OC(C#N)c1cccc(Oc2ccccc2)c1 (centres undefined),2.42% (inactive),
[N-]=[N+]=CC(=O)OC[C@H](N)C(=O)O,4.4% (inactive),
C[C@H](N)C(=O)c1ccccc1,-0.637% (inactive),
CCC(C)C(C)(COC(N)=O)COC(N)=O (centres undefined),,inactive
CCN[C@@H](C)Cc1cccc(C(F)(F)F)c1,3.69% (inactive),
CCCCCN(C)CCC(O)(P(=O)(O)O)P(=O)(O)O,-18.4% (inactive),
CC(C)(N)Cc1ccccc1Cl,,inactive
